Compounds with a hit are over-represented: about 2.2% of the library has one in this group of screens.
HepG2 tox-1: kills HepG2 cells in TGF-b inhibitor counter-screen; Potency, µM (doses to about 46.1 µM), hits mostly cytotoxic; HepG2 CAGA-GFP viability, ATP luminescence, 18 h; AID 588856; 410,000 tested, 0.76% active
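HepG2 CAGA-GFP cells (1000/well, DMEM with 1% FBS) received compound, then TGF-beta at 500 pg/mL final, and were incubated 18 hours at 37 degrees C. Viability was read by CellTiter-Glo luminescence. Media-only wells were set as complete cell-killing and DMSO as no toxicity.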
ATXN2 expr inh: ATXN2 expression inhibition. HEK-293 ATXN2-luciferase reporter, luminescence, 24 h. Potency, µM (titrated, usually from 57 µM), most hits filed as inhibitors. 360,000 tested, 0.72% active. AID 1745845; further: nearly all actives have a fitted effect of over 55% in size
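ATXN2-luciferase reporter cells (luciferase flanked by upstream and downstream ATXN2 gene portions) were treated 24 h at 37 °C with compounds at up to 57 uM. SteadyGlo luminescence gave expression; GF-AFC fluorescence gave viability.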
TGFb SMAD3 inh: blocks TGF-b signaling | HepG2 CAGA-GFP TGF-b/SMAD3 reporter, GFP fluorescence, 18 h; TGF-beta stimulated, 500 pg/mL final | Potency, µM (titrated, usually from 46.1 µM), usual class: inhibitors | 410,000 tested, 1.2% active; further: nearly all actives have a fitted effect of over 65% in size
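Read-out: total well GFP (ex488/em500-530) summed from mean per-cell fluorescence. Cells: HEPG2 CAGA-GFP, 1% FBS DMEM, 18 h at 37 degrees C with 500 pg/mL final TGF-beta. Unstimulated wells served as the full-inhibition control; stimulated DMSO wells = 0%.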
LDHA block: blocks human lactate dehydrogenase A; P00338; 480,000 tested, 0.15% active; purified LDHA, NADH/diaphorase-resazurin fluorescence; active compounds read low; activity change, % (values are at about 110 or 230 µM); in the data active means activity change below about -30%; inconclusive means mostly about -25% to -30%
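Remaining NADH was detected by diaphorase (0.133 mg/mL) converting 37 µM resazurin to fluorescent resorufin, read at 0 and 20 minutes. The preceding 5-minute room-temperature reaction used 2 nM LDHA, 0.2 mM sodium pyruvate and 0.06 mM NADH at pH 7.4.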
S2 tox: viability counter-screen for ATXN expression inhibitors | 400,000 tested, 0.49% active | Potency, µM (highest dose often 56.7 µM), usual class: cytotoxic | S2 cells (HEK-293 line with an ATXN2-luciferase reporter) viability, CellTiter-Fluor protease fluorescence, 24 h; further: nearly all actives have a fitted effect of over 40% in size
mIDH1 inhibitor: inhibitors of human mutant IDH1 R132H. O75874. IDH1-R132H enzyme, NADPH consumption, diaphorase/resazurin fluorescence. Potency, µM (top dose mostly 76.6 µM), hits mostly inhibitors. 390,000 tested, 0.093% active. AID 602179; further: nearly all actives have a fitted effect of over 65% in size
Target sequence (O75874 whole entry R132H, stated change not applied): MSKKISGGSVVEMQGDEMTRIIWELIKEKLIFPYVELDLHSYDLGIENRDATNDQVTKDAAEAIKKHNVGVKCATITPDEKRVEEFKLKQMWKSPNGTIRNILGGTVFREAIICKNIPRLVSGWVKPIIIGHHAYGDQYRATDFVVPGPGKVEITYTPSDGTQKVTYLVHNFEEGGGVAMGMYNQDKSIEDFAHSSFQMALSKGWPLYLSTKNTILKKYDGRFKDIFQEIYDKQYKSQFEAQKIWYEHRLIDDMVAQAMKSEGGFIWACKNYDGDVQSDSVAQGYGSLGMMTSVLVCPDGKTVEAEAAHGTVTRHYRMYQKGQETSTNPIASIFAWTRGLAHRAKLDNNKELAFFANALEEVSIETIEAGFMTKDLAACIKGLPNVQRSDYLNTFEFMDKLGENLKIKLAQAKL
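IDH1-R132H (0.5 ug/mL dispensed) in pH 7.5 Tris buffer was preincubated 30 min with compound, then given a substrate mix of 0.016 mM NADPH and 2 mM alpha-KG for 80 min at room temperature; remaining NADPH was read by diaphorase/resazurin fluorescence.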
TGFb confirm: confirmation of TGF-b signaling inhibitors in HepG2 reporter cells. AID 720534. Potency, µM (doses to about 46.1 µM), actives largely listed as inhibitors. HepG2 CAGA-GFP TGF-b reporter, GFP fluorescence, 18 h; cells stimulated with TGF-beta, 500 pg/mL. shares compounds with TGFb SMAD3 inh. 1,600 tested, 63% active; further: nearly all actives have a fitted effect of over 65% in size
HepG2 tox-2: toxic to HepG2 cells in TGF-b counterscreen | 1,600 tested, 27% active | HepG2 CAGA-GFP viability, ATP luminescence, 18 h; cells stimulated with TGF-beta, 500 pg/mL | Potency, µM (highest dose often 46.1 µM), usual class: inhibitors | shares compounds with TGFb SMAD3 inh; further: nearly all actives have a fitted effect of over 70% in size
CCL64 TGFb inh: TGF-b inhibition, CCL64 orthogonal assay. shares compounds with TGFb SMAD3 inh. CCL64 CAGA-GFP reporter, TGF-b stimulated, GFP fluorescence, 18 h. Potency, µM (doses to about 46.1 µM), usual class: inhibitors. 1,600 tested, 41% active. AID 720536; further: nearly all actives have a fitted effect of over 65% in size
TGFb COP inh: TGF-b inhibition validated with COP promoter. shares compounds with TGFb SMAD3 inh. HepG2 COP-GFP TGF-b reporter, GFP fluorescence, 18 h; cells stimulated by added recombinant TGF-beta. Potency, µM (doses to about 46.1 µM), actives largely listed as inhibitors. 1,600 tested, 3% active. AID 720537; further: nearly all actives have a fitted effect of over 70% in size
Each line names hits and unclear results; the compound was inactive in the other large screens (follow-up assays come after a bar, where shown); ! = repeats disagree. Unless noted, the call rests on the fitted dose curve; in most records, active means well fitted curve in the direction sought with a large enough effect; inconclusive means small, poorly fitted or top-dose-only effect, or another doubt; inactive means no such curve, though single readings can be large; an effect the other way counts as inactive or inconclusive.

COc1ccc(CC(=O)N(C)C2CCCN(Cc3ccccc3F)C2)cc1OC (stereo not drawn)	none
O=C(Nc1cccc(Br)c1)Oc1cccc2cccnc12	HepG2 tox-1 2.8µM, ATXN2 expr inh 6.3µM, TGFb SMAD3 inh inconclusive, S2 tox inconclusive (no result: mIDH1 inhibitor)
NCC(=O)c1ccc(Cl)c(Cl)c1	TGFb SMAD3 inh inconclusive, LDHA block -31 (no result: ATXN2 expr inh, S2 tox, mIDH1 inhibitor)
CCCc1nc2ccc(Br)cc2c(=O)n1-c1ccc([N+](=O)[O-])c(C(F)(F)F)c1	TGFb SMAD3 inh 7.1µM | TGFb confirm inconclusive | HepG2 tox-2 inactive | CCL64 TGFb inh inconclusive | TGFb COP inh inactive
Cc1ccc(-c2cc(-c3ccccc3)cc(-c3ccccc3)[n+]2-c2ccccc2C(=O)O)cc1	ATXN2 expr inh inconclusive, TGFb SMAD3 inh inconclusive, S2 tox inconclusive
O=Cc1cn(Cc2ccccc2F)c2ccccc12	ATXN2 expr inh inconclusive, TGFb SMAD3 inh 0.89µM | TGFb confirm 0.46µM | HepG2 tox-2 1µM | CCL64 TGFb inh inactive | TGFb COP inh inactive
CC(=O)c1cn(Cc2ccccc2F)c2ccccc12	TGFb SMAD3 inh inconclusive
O=C(Nc1ccc(Br)cc1)c1ccc(F)c(S(=O)(=O)N2CCCc3ccccc32)c1	TGFb SMAD3 inh inconclusive (no result: ATXN2 expr inh, S2 tox)
CCOC(=O)c1ccc(NC(=O)Nc2cc3c(cc2N2CCCCC2)n(CC)c(=O)n3CC)cc1	TGFb SMAD3 inh inconclusive, S2 tox inconclusive
Oc1ccccc1-[n+]1c(-c2ccccc2)cc(-c2ccccc2)c(O)c1-c1ccccc1	TGFb SMAD3 inh 11µM | TGFb confirm inconclusive | HepG2 tox-2 inconclusive | CCL64 TGFb inh 23µM | TGFb COP inh inactive
O=S(=O)(c1ccccc1C(F)(F)F)N1CCN(c2ncnc3sccc23)CC1	ATXN2 expr inh inconclusive, TGFb SMAD3 inh 13µM
COc1cccc(CNC(=O)c2cc3c(-c4ccccc4F)nn(C)c3s2)c1	ATXN2 expr inh inconclusive, S2 tox inconclusive
c1ccc2c(CN3CCCCCCC3)c[nH]c2c1	TGFb SMAD3 inh inconclusive, S2 tox inconclusive | TGFb confirm 21µM | HepG2 tox-2 23µM | CCL64 TGFb inh 8.2µM | TGFb COP inh inactive
COc1ccc(CC2NCC(O)C2OC(C)=O)cc1 (stereo not drawn)	ATXN2 expr inh 0.011µM, TGFb SMAD3 inh 0.11µM, S2 tox inconclusive | TGFb confirm 0.1µM | HepG2 tox-2 0.37µM | CCL64 TGFb inh 0.082µM | TGFb COP inh inactive
COc1ccc(CC2NCCc3cc(OC)c(OC)cc32)cc1OC (stereo not drawn)	none (no result: HepG2 tox-1, TGFb SMAD3 inh, LDHA block, S2 tox, mIDH1 inhibitor)
Brc1ccccc1-c1ccccc1	S2 tox inconclusive
CCCCCCCCCCCCCCCC[n+]1ccccc1	HepG2 tox-1 20µM!, ATXN2 expr inh 32µM!, TGFb SMAD3 inh 16µM, S2 tox 20µM
